Molecules are shown by their SMILES. Results with a measured potency or affinity are listed apart. Calls of active or inactive are those of the source.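 Rule for the calls: active = compounds whose fitted half-maximal effective concentration for blocking dye efflux is below 100 µM; inactive = the rest.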

Chain of Benomyl/methotrexate resistance protein (Candida albicans) (P28873 whole entry, looked up): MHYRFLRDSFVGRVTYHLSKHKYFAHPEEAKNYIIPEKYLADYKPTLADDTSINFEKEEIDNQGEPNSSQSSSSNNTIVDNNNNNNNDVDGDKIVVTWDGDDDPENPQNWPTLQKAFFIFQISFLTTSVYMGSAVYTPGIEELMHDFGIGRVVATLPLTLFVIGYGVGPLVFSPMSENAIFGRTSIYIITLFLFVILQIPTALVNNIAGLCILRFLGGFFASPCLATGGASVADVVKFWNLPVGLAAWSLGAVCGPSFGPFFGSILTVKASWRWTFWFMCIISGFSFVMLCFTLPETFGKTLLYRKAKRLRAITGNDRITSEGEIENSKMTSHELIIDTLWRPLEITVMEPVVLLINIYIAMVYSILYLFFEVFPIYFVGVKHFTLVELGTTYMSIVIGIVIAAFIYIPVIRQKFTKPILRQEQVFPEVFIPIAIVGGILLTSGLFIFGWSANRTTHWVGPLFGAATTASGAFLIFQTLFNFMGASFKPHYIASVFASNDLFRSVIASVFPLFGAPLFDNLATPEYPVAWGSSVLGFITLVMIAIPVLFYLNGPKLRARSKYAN

This test addresses Benomyl/methotrexate resistance protein (Candida albicans) (UniProt P28873). Kind of test: CaMdr1 efflux pump inhibitor potency, dose response, singleplex, Cherry Pick2 set (AID 623992). As to conditions: S. cerevisiae AD/CaMDR1, Nile Red efflux, flow cytometry; series mostly up to 100 µM.
For the compound `COc1cc(OC)c2ccc(=O)oc2c1C(CCN1CCCC1)c1ccc(N(C)C)cc1` (stereo unspecified), the compound was called inactive.

Turning to `O=C(Nc1ccccc1)C1=C[C@H](c2ccccc2)C[C@H](OCCCCO)O1`, the compound was classed as inactive.

`CC(C)C(=O)N1CCC2(CC1)Oc1ccc(F)cc1C(=O)C21CC(c2ccc(Cl)cc2)=NO1` (stereo unspecified): the compound was called inactive.

For the compound `NC1=NC[C@H](Cc2ccc(O)cc2)N1CCc1cc(C(F)(F)F)cc(C(F)(F)F)c1`, the call was inactive.

With `CCN(CC)CCC(c1ccc(N(C)C)cc1)c1c(OC)cc(OC)c2ccc(=O)oc12` (stereo unspecified), the compound was classed as inactive.

On to `COc1ccc(-c2sc3ccccc3c2-c2ccc(OCCN(C)C)cc2)cc1`, for which the outcome was inactive.

In the case of `COc1ccc(S(=O)(=O)N(C)C[C@H]2Oc3c(NC(=O)NC4CCCCC4)cccc3C(=O)N([C@H](C)CO)C[C@@H]2C)cc1`, the call was inactive.

Take `O=C1C(Cc2ccccc2)Nc2ncnc(N3CCN(c4ccccc4)CC3)c2N1Cc1ccccc1` (stereo unspecified): the result was inactive.

As to `CCCCN1Cc2cc(C(=O)c3cc(F)ccc3O)cnc2NC1=O`, the compound was classed as inactive.

On to `O=C(C1CCC(CNc2nc(=S)[nH]c3ccccc23)CC1)N1CCN(c2ccc(F)cc2)CC1` (stereo unspecified), for which the call was inactive.

For the compound `COc1ccc2c(c1)OC[C@H]1[C@H]2N2C(=O)c3ccc(C)cc3NC(=O)[C@@]2(C)[C@H]1c1ccccc1`, the result was inactive.

In the case of `C[C@@]12C(=O)Nc3cc(F)c(F)cc3C(=O)N1[C@H]1c3cc(Cl)ccc3OC[C@@H]1[C@@H]2c1ccccc1`, the result was inactive.

`COc1ccc(N2CCN(C(=O)C3CCCN(c4ncnc5c4nc4n5CCCCC4)C3)CC2)cc1` (stereo unspecified): the call was inactive.

Regarding `COc1ccc(OC)c2sc(NC(=O)c3ccc(Br)s3)nc12`, the outcome was inactive.

For the compound `COc1ccc(O)c(C(=O)c2cnc3c(c2)CN(C)C(=O)N3)c1`, the compound was called inactive.

In the case of `Cc1ccc(CNC(=O)C2CCC(CNc3nc(=S)[nH]c4ccccc34)CC2)cc1` (stereo unspecified), the compound was called inactive.

For the compound `C[C@@]12C(=O)Nc3ccc(Cl)cc3C(=O)N1[C@H]1c3cc(Cl)ccc3OC[C@@H]1[C@@H]2c1ccccc1`, the compound was classed as inactive.

As to `Cc1ccc(C)c(N2CCN(C(=O)C3CCCN(c4ncnc5c4nc4n5CCCCC4)C3)CC2)c1` (stereo unspecified), the outcome was inactive.

Regarding `O=C(C1CCCN(c2ncnc3c2nc2n3CCCCC2)C1)N1CCN(c2ccccc2F)CC1` (stereo unspecified), the result was inactive.

On to `Cc1cccc(C2CC(c3ccccc3)=NN2c2ccc(S(N)(=O)=O)cc2)c1` (stereo unspecified), for which the outcome was inactive.

Take `O=C(NC1CCCc2c1cnn2-c1ccccc1F)c1ccccn1` (stereo unspecified): the compound was called inactive.

For the compound `O=C(CSc1nnc(Cc2cccs2)n1Cc1ccco1)Nc1cccc(Cl)c1`, the compound was called inactive.

In the case of `O=C(C[n+]1cc(-c2ccccc2)n2c1CCC2)N1c2ccccc2Sc2ccccc21`, the result was inactive.

For the compound `NS(=O)(=O)c1ccc(N2N=C(c3ccccc3)CC2c2ccccc2)cc1` (stereo unspecified), the outcome was inactive.

Turning to `O=C(C1CCCN(c2ncnc3c2nc2n3CCCCC2)C1)N1CCN(c2ccccc2)CC1` (stereo unspecified), the outcome was inactive.

On to `COc1ccc(CN2C(=O)C(C)Nc3ncnc(N4CCN(c5ccccc5)CC4)c32)cc1` (stereo unspecified), for which the compound was called inactive.

Take `CCCCN1Cc2cc(C(=O)c3cc(OC)ccc3O)cnc2NC1=O`: the result was inactive.

For `COc1ccc(CNC(=O)C(C#N)c2nc3ccccc3nc2N2CCCC2)cc1` (stereo unspecified), the outcome was inactive.

As to `O=C(c1ccc2c(c1)OCO2)N1CCC2(CC1)Oc1ccc(F)cc1C(=O)C21CC(c2ccc(Cl)cc2)=NO1` (stereo unspecified), the compound was called inactive.

Take `Cc1ccc(-c2c[n+](CC(=O)N3c4ccccc4Sc4ccccc43)c3n2CCC3)cc1`: the result was inactive.

`COc1ccccc1C(=O)OCCc1ccccc1`: the result was inactive.

These data come from PubChem BioAssay AID623992 (NMMLSC, 2012).
